Shn3 inh set2 – reduction of Shn3 3'UTR firefly luciferase signal, primary screen, Schnurri-3 inhibitor project, cell-based, Clone20 osteoblasts, set 2; AID 588674, 2011; Clone20 osteoblast Shn3 3'UTR firefly luciferase, 24 h; actives 0.52% (n = 360,000); inhibition, % at 12.5 µM;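 active = mean inhibition of at least 75% with every replicate also reaching 75%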;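 note: 0% = median of neutral control wells and 100% = pilot-screen positive control compound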
ABHD5 PLIN5 PPI – ABHD5-PLIN5 interaction inhibitors, primary screen, cell lysate, split luciferase complementation, luminescence | Split G. princeps luciferase complementation, 4 h | inhibition, % at 4 µM | AID 602281, 2012 | Perilipin-5 (Homo sapiens) + 1-acylglycerol-3-phosphate O-acyltransferase ABHD5 (Homo … | actives 0.78% (n = 360,000);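 active = inhibition above the mean inhibition across every tested compound plus 3 SD, cut at about 22% in these data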;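 note: 0% = DMSO only wells and the 100% control is not disclosed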
Target sequence (Q00G26 whole entry, looked up): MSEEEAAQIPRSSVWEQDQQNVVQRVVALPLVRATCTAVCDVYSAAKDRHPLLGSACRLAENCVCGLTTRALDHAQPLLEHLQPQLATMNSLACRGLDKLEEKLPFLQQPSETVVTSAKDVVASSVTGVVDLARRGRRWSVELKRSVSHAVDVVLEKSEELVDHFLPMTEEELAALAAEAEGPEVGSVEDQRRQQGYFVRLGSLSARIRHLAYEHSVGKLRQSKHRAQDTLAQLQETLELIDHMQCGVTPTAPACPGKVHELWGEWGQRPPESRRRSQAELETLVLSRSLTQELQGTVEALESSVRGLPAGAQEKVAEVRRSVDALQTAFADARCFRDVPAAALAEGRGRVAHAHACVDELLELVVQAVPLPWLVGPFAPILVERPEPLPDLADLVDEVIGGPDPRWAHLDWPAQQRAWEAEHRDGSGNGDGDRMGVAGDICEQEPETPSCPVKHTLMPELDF
Target sequence (Q8WTS1 whole entry, looked up): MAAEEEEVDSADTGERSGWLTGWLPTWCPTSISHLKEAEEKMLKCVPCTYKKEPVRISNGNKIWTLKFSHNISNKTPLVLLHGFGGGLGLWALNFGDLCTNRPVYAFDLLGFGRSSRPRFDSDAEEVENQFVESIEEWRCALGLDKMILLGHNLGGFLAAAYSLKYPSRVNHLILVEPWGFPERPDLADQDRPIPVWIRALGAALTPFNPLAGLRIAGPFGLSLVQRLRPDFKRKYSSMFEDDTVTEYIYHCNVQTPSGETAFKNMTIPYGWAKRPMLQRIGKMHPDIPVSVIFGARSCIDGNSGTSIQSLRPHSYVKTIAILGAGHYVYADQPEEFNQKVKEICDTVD
EWS-Fli block – EWS/Fli-driven NR0B1 reporter inhibitors, primary screen, A673 cells, NR0B1 luciferase, luminescence, MLPCN library. viability-normalised. inhibition, % at 12.6 µM. actives 0.67% (n = 350,000). AID 651661, 2012;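 active = mean inhibition of at least 50% after viability correction, with every replicate also passing that limit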;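 note: firefly luciferase signal divided by Alamar Blue viability fluorescence both relative to DMSO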
PAX8 reporter – inhibitors of PAX8-driven TPO luciferase reporter, primary screen, RMG-I cells, single concentration | SteadyGlo, 24 h | inhibition, % at 12.6 µM | actives 1.2% (n = 360,000) | AID 652154, 2013;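 active = mean replicate inhibition at least 60% with every replicate also reaching 60%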;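 note: luciferase light reporting Pax8 driven TPO promoter activity; plate controls were median of neutral control wells for no effect and mitoxantrone controls for full effect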
Peg3 promoter – Peg3 promoter-driven luciferase inhibitors, primary screen, cell-based, HeLa, luciferase luminescence; HeLa PEG-Prom luciferase reporter, overnight; inhibition, % at 20 µM; actives 1.7% (n = 360,000); AID 588405, 2011;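 active = inhibition of at least 50% at 20 µM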
MITF TRPM1 inh – inhibitors of MITF-dependent TRPM1 promoter reporter, primary screen, cell-based, SK-MEL-5, single point, luciferase; SK-MEL-5 TRPM1 promoter luciferase, 24 h; inhibition, % at 12.5 µM; actives 0.83% (n = 330,000); AID 488899, 2010;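 active = mean inhibition across replicates of 60% or more, whatever share of single replicates reaches that level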
DNA binder FP – DNA binders by acridine orange displacement, dose response, counter-screen for EWS/Fli inhibitor project, biochemical, fluorescence polarization, cherry-pick | shares compounds with EWS-Fli block | salmon sperm DNA acridine orange fluorescence polarization | AC35, µM (doses to about 68 µM), without a hit: top-dose activity change, negative = DNA binding | actives 2% (n = 640) | AID 720586, 2013;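 active = fitted curve reaches a 35% signal fall AC35 below twice the sample's top valid tested dose, actives reach about 48 µM in these data; inactive = the rest, including activity in the rising direction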;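 note: lower polarization ratio signals compound binding to DNA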
* marks the source's active call; other numbers are inactive results; ! = not active in a repeat. Rows were chosen to be rich in hits. Some 3% of all compounds tested hit in one or more screens of this group.

Screening C[C@H]1CN([C@@H](C)CO)C(=O)Cc2cc(NC(=O)CCCCCC(=O)Nc3ccccc3N)ccc2O[C@H]1CN(C)Cc1ccc(Oc2ccccc2)cc1 returned EWS-Fli block 60*, PAX8 reporter 17 and DNA binder FP -6%.
Screening Cc1ccc(-n2nc3c(N4CCC(C(=O)NCc5ccc(C)o5)CC4)nnc(C)c3c2C)cc1 returned Shn3 inh set2 -33, ABHD5 PLIN5 PPI 20, PAX8 reporter inconclusive, Peg3 promoter -2 and MITF TRPM1 inh 42.
Screening C[C@@H]1CN([C@@H](C)CO)C(=O)c2cccc(NC(=O)Nc3cccc4ccccc34)c2O[C@@H]1CN(C)Cc1ccc(C(=O)Nc2ccccc2N)cc1 returned EWS-Fli block 54*, PAX8 reporter 40 and DNA binder FP 2%.
COCC(=O)N1CC2(CCN(S(C)(=O)=O)CC2)c2c(n(C)c3cc(OC)ccc23)[C@@H]1CO was read as EWS-Fli block -3.
For Cc1c(Cl)cnc(NC(=O)COC(=O)c2ccc3ncsc3c2)c1Cl the results were Shn3 inh set2 -15, ABHD5 PLIN5 PPI -6, EWS-Fli block 62*, PAX8 reporter 22, Peg3 promoter -6, MITF TRPM1 inh 27 and DNA binder FP -12%.
Screening CCC(=O)Nc1ccc2c(c1)C(=O)N(C)C[C@H](OC)[C@H](C)CN(C(=O)CN1CCOCC1)[C@@H](C)CO2 returned EWS-Fli block -5.
C[C@@H]1CCCCO[C@H](CN(C)C)[C@H](C)CN([C@H](C)CO)C(=O)c2cc(NS(=O)(=O)c3cn(C)cn3)ccc2O1 was read as PAX8 reporter -21.
CCOC(=O)c1ccc(NC(=O)CSc2nc3c(c(=O)n2C)SC(C)C3)cc1 (stereo not given) was read as Shn3 inh set2 27, ABHD5 PLIN5 PPI 6, EWS-Fli block 5, PAX8 reporter 14 and Peg3 promoter 0.
O=C(C[C@H]1CC[C@@H]2[C@H](COC[C@@H](O)CN2S(=O)(=O)c2ccc(Cl)cc2)O1)N[C@@H]1CCN(Cc2ccccc2)C1 was read as EWS-Fli block 5 and PAX8 reporter 15.
`COC(=O)c1cccc(NC(=O)NC(=O)c2ccc(Cl)cc2)c1` gave Shn3 inh set2 -20, ABHD5 PLIN5 PPI -1, EWS-Fli block 87*, PAX8 reporter -21, Peg3 promoter -22, MITF TRPM1 inh 39 and DNA binder FP -7%.
Screening COc1cccc(S(=O)(=O)N(C)C[C@H]2OCc3cnnn3CCCC(=O)N([C@@H](C)CO)C[C@H]2C)c1 returned Shn3 inh set2 15, ABHD5 PLIN5 PPI 6, EWS-Fli block 60*!, PAX8 reporter -17, Peg3 promoter 2 and DNA binder FP -12%.
For C[C@@H]1CN([C@H](C)CO)C(=O)c2cc(C3=CCCC3)cnc2O[C@@H]1CN(C)C(=O)c1ccc2c(c1)OCO2 the results were EWS-Fli block -5 and PAX8 reporter -9.
`C/C=C/c1ccc([C@H]2[C@@H](CO)N(C(=O)CC)C23CN(C(=O)c2ccccc2)C3)cc1` gave EWS-Fli block 1 and PAX8 reporter -2.
For C[C@@H]1CN([C@@H](C)CO)C(=O)c2cccc(NC(=O)Nc3ccccc3)c2O[C@@H]1CN(C)Cc1ccc(-c2ccccc2)cc1 the results were EWS-Fli block 78*, PAX8 reporter 15 and DNA binder FP 0%.
`CN(C)c1ccc(-c2ccnc3c2CC(C)(C(=O)NCc2ccco2)O3)cc1` (stereo not given) gave Shn3 inh set2 1, ABHD5 PLIN5 PPI 1, EWS-Fli block 64*, PAX8 reporter -11, Peg3 promoter 27 and DNA binder FP 3%.
`O=C(C1CC1)N1CC(=O)N2[C@H](C1)[C@H](c1ccc(C#CCc3ccccc3)cc1)[C@@H]2CO` gave EWS-Fli block -1 and PAX8 reporter 2.
CO[C@H]1CN(C)C(=O)c2ccc(NC(=O)NC(C)C)cc2OC[C@@H](C)N(Cc2ccc(-c3ccccn3)cc2)C[C@@H]1C was read as EWS-Fli block 0 and PAX8 reporter 24.
CO[C@H]1CN(C)C(=O)c2cc(NC(=O)c3ccc(Oc4ccccc4)cc3)ccc2OC[C@H](C)NC[C@@H]1C was read as EWS-Fli block 58*, PAX8 reporter 36 and DNA binder FP -18%.
COc1ccccc1-c1ccc([C@H]2[C@@H](C#N)N(C(=O)C3CCC3)[C@H]2CO)cc1 was read as EWS-Fli block -28 and PAX8 reporter -10.
`CCS(=O)(=O)N1CC(=O)N2[C@@H](CO)[C@H](c3ccc(C#CC4CCCC4)cc3)[C@@H]2C1` gave EWS-Fli block -2 and PAX8 reporter -23.
O=C(C[n+]1cc(-c2ccccc2)n2c1CCCCC2)c1ccc(Br)cc1 was read as Shn3 inh set2 13, ABHD5 PLIN5 PPI 5, EWS-Fli block 11, PAX8 reporter 9, Peg3 promoter 10 and MITF TRPM1 inh 19.
Screening Cc1cc(C(=O)NCc2ccco2)c2ccccc2n1 returned Shn3 inh set2 -5, ABHD5 PLIN5 PPI 7, EWS-Fli block 0, PAX8 reporter -3, Peg3 promoter 6 and MITF TRPM1 inh 7.
`Cc1ccc(S(=O)(=O)N(C)C[C@H]2Oc3c(cccc3N(C)C)C(=O)N([C@@H](C)CO)C[C@@H]2C)cc1` gave EWS-Fli block 53*, PAX8 reporter -9 and DNA binder FP -11%.
For CC(C)NC(=O)N(C)C[C@H]1Oc2ccc(NC(=O)Cn3cnnn3)cc2C(=O)N([C@@H](C)CO)C[C@H]1C the results were EWS-Fli block 4.
`C[C@@H]1CN([C@@H](C)CO)S(=O)(=O)c2ccc(C#Cc3ccncc3)cc2O[C@H]1CN(C)C(=O)C1CCOCC1` gave EWS-Fli block 70*, PAX8 reporter 24 and DNA binder FP 1%.
`Cc1nn(Cc2ccccc2Cl)c2sc(C(=O)Nc3ccccc3N3CCOCC3)cc12` gave Shn3 inh set2 21, ABHD5 PLIN5 PPI 6, EWS-Fli block 50*, PAX8 reporter 43, Peg3 promoter 34, MITF TRPM1 inh 11 and DNA binder FP -12%.

Screening data from PubChem BioAssay.
